From PubChem BioAssay AID493174 (National Center for Advancing Translational Sciences (NCATS), 2011)
Records with an inconclusive call do not appear. The source made the active and inactive calls. Calls come from the whole dose curve; as a rule, active = well fitted inhibition curve with a large enough effect; inconclusive = small, poorly fitted or top-dose-only effect; inactive = flat fitted curve, though single readings scatter.

assay: Confirmatory Assay for General miRNAs Modulators and/or Inhibitors/Activators of miR-21: second round cherrypicks; settings: HeLa miR-21 FLuc reporter, luciferase luminescence, 48 h; series mostly up to 38.3 µM; activity, negative = inhibition: at the top concentration
Excerpt: MLPCN Grant: 1 R21 NS059478-01 Assay Provider: Qihong Huang, The Wistar Institute NCGC Assay Overview: MicroRNAs (miRNAs) are endogenously encoded small (~20-25 nucleotides), nonprotein-coding RNAs that are involved in post-transcriptional repression of target messenger RNAs (mRNAs) (Le and Hannon, 2004). Estimated to be involved in the regulation of 30% of all protein-coding mRNAs (Filipowicz et al., 2008), miRNAs play a significant role in many biological processes including cellular differentiation and tissue development (Ghildiyal and Zamore, 2009).
NCGC Assay Protocol Summary: Reagents: HeLa cells stably expressing firefly luciferase (FLuc) under the control of a CMV promoter (upstream) and a miR-21 binding sequence directly downstream of the gene. These cells endogenously express miR-21. Control compounds used were compound C3 (provided by collaborator), N6-phenyladenosine (MP Biomedicals, 0215379625), and DMSO. Assay Summary: 6uL of HeLa miR-21-FLuc cells in assay buffer (DMEM, Invitrogen #21063-029; 10% FBS, HyClone #SH30071.03) were dispensed at 2000cells/well (3.3 x 10^5 cells/mL) into Greiner solid-white TC-treated 1536-well plates using a Multidrop Combi (Thermo Fisher Scientific). Plates were incubated for one hour at 37 degree Celsius, 95% humidity, 5% CO2. These assay plates were then treated with 23nL of compound or DMSO using a Kalypsys pin tool, which allows for delivery of a 24-point titration of each compound to the assay plate, with a final compound concentration ranging from approximately 40uM to 5pM. Assay plates were then incubated for 48 hours. After incubation, plates were allowed to come to RT for one hour prior to delivery of 3uL of 3X luciferase detection reagent. After a 15 minute incubation to allow for cell lysis, luciferase activity was measured using a ViewLux CCD imager (PerkinElmer), with an average exposure time of 2-12 seconds. Keywords: NIH Roadmap, MLPCN, MLSMR, qHTS, miR-21, microRNA, firefly luciferase, FLuc.

| SMILES | activity, negative = inhibition | Potency |
| --- | --- | --- |
| CN(c1ccccc1)S(=O)(=O)c1nnc(NC(=O)c2ccco2)s1 | -5.67% (inactive) | – |
| CCOC(=O)c1cccc(NC(=O)c2cc(CN3CCCC3)on2)c1 | – | 1 µM (active) |
| CCC(C)C(=O)N1CCCC(c2nc(-c3cccs3)no2)C1 (stereo not drawn) | – | 12.6 µM (active) |
| COCCNC(=O)c1ccc2c(c1)ncn2-c1ccc(F)c(F)c1 | – | 22.5 µM (active) |
| O=C(Nc1sc2c(c1C(=O)NCc1ccco1)CCCC2)c1cc(=O)c2ccccc2o1 | – | 5.65 µM (active) |
| Cc1cccc(NC(=O)Nc2ccc(Br)cc2)n1 | – | 2.52 µM (active) |
| CC(C)c1cc(C(=O)Nc2cccnc2)no1 | – | 3.18 µM (active) |
| CCC(C)NC(=O)CCCn1c(=O)c2cccn2c2ccccc21 (stereo not drawn) | -5.57% (inactive) | – |
| COc1ccc(Nc2nc(C)c3ccccc3n2)cc1 | – | 6.34 µM (active) |
| CCC(CC)C(=O)Nc1nnc(S(=O)(=O)N2CCCCCC2)s1 | -4.03% (inactive) | – |
| CCC(=O)Nc1sc(C(=O)Nc2ccccc2)c(C)c1C(=O)OC | – | 2.25 µM (active) |
| CCCOc1ccc(OC(=O)c2ccc(-c3ccc(CCC)cn3)cc2)cc1 | – | 1.26 µM (active) |
| COc1ccccc1N1CCN(C(=O)c2nc(-c3ccc(C)cc3)n3c2CCCCC3)CC1 | 11% (inactive) | – |
| CCCCN1CCc2c([nH]c3ccccc23)C1=O | – | 12.6 µM (active) |
| Cc1ccc(NC(=O)c2ccc(-c3ccccc3)s2)cc1 | – | 5.65 µM (active) |
| CC(=O)O[C@H]1C[C@@]2(C)[C@@H](C[C@@H](O)[C@H]3[C@@]4(C)CC[C@@H](O)[C@@H](C)C4CC[C@@]32C)/C1=C(\CCC=C(C)C)C(=O)O (stereo partly drawn) | -6.79% (inactive) | – |
| COc1ccc(N2C(=O)c3ccccc3NC2c2ccc(OC)c(Cn3nnc4ccccc43)c2)cc1 (stereo not drawn) | – | 12.6 µM (active) |
| CCOC(=O)C1CCN(C(=O)c2ccc(-n3ccc4ccccc43)s2)CC1 | – | 11.3 µM (active) |
| Cc1ccc(C(=O)Nc2ccc3c(c2)ncn3C)cc1 | – | 7.11 µM (active) |
| CCc1cc(C(=O)Nc2ccccc2)cs1 | – | 3.18 µM (active) |
| O=C(NC1CCCCCC1)C1CCN(C(=O)N2CCOc3ccc(Cl)cc32)CC1 | -7.39% (inactive) | – |
| Cc1cc(C)c2c(N)c(C(=O)Nc3ccccc3C(F)(F)F)sc2n1 | – | 20 µM (active) |
| COC(=O)c1ccccc1NC(=O)Nc1cc(C(C)(C)C)on1 | – | 5.65 µM (active) |
| C/C(=N/NC(=O)c1ccccc1)c1ccc(NC(=O)C(F)(F)F)cc1 | -18.7% (inactive) | – |
| CC(=O)N1CCc2cc(CNC(=O)Cc3ccc(F)cc3)ccc21 | – | 11.3 µM (active) |
| Cc1ccc(-c2cc(C(=O)NCC3CCCO3)no2)cc1 (stereo not drawn) | – | 4.49 µM (active) |
| CC(=O)c1ccc(Oc2ncnc3c2oc2ccccc23)cc1 | – | 4 µM (active) |
| Cc1ccccc1NC(=O)c1cc2c([nH]c1=O)CC(C)(C)CC2=O | – | 0.711 µM (active) |
